Screening results: PubChem, several laboratories
Most compounds without a hit are left out; they make up all but 3.4% or so of the library.
TMEM16A act: TMEM16A chloride channel activators or potentiators, primary screen, cell-based, HTS. Anoctamin-1 (Mus musculus), Q8BHY3. HEK293 TMEM16A/YFP-H148Q/I152L, iodide quench fluorescence; hits give low values. B-score at 10 µM. 340,000 tested, 0.3% active. AID 623877, 2012;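 active means fluorescence-ratio B-score plate-corrected deviation score at least 3 library SD below zero, with starting fluorescence score within 5 deviations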;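 further: channel opened by trigger with iodide after compound preincubation; score built on the fluorescence ratio of max minus min over baseline; more negative score means more quench and so TMEM16A activation or potentiation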
Target sequence (Q8BHY3 whole entry, looked up): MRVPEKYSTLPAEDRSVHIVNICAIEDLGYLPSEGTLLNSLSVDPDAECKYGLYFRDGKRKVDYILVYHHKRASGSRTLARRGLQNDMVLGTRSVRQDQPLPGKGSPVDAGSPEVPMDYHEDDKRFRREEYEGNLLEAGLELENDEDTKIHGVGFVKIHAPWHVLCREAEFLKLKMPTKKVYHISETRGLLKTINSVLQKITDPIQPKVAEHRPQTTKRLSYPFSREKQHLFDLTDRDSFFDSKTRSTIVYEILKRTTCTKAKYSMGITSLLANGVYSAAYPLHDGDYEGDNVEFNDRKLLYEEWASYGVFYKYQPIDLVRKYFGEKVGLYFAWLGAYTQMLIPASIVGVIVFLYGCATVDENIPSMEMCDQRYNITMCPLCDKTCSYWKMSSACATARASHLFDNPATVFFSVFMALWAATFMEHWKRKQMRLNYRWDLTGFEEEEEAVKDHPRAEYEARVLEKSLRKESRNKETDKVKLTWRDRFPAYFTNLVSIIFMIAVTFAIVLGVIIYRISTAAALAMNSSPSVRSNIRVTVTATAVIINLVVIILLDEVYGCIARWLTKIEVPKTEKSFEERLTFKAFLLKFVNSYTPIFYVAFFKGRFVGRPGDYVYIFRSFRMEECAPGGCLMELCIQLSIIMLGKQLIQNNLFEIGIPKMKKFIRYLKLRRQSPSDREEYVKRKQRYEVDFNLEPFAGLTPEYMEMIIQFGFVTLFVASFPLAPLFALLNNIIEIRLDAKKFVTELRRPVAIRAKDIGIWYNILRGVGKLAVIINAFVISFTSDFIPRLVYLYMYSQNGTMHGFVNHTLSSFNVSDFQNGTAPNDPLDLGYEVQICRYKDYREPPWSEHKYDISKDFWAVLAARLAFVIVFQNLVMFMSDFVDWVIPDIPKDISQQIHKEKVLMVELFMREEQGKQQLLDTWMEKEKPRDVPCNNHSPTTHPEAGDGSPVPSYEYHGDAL
MEKK3 PB1 HTS: modulators of MEKK3-MEK5 PB1 binding, primary screen, biochemical, wildtype MEKK3, multiplex bead flow cytometry, Alexa488-MEK5; bead-based flow cytometry, Alexa488-MEK5 binding to MEKK3; actives lie on both sides; 0 = blocked by unlabeled MEK5, 100 = vehicle; 290,000 tested, 1.4% active; Mitogen-activated protein kinase kinase kinase 3 (Homo sapiens), Q99759; binding response (% of control), % at 10 µM;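 active means binding response more than 3 SD above or below the average of its plate-row segment, actives on both sides; inconclusive means wells at one plate position flagged as instrument error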;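 further: Alexa488 bead fluorescence after subtracting the streptavidin-only scavenger bead signal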
MEKK2 WT-MEK5: modulators of MEK5 binding to wildtype MEKK2, primary screen, biochemical, multiplex bead flow cytometry, Alexa488-MEK5 | AID 1531, 2009 | Alexa488-MEK5 binding to MEKK2 WT; actives lie on both sides | 290,000 tested, 1.1% active | binding response (% of control), % at 10 µM | Mitogen-activated protein kinase kinase kinase 2 (Homo sapiens), Q9Y2U5; in the data active means binding response below about 67% or above about 130%; inconclusive means no clear call, values can overlap the other calls; inactive means in between
ANO1 block: TMEM16A chloride channel inhibitors, primary screen, cell-based, HTS | AID 588511, 2011 | normalized B-score (activity score, 25-100; higher = stronger inhibition) at 10 µM | Anoctamin-1 (Mus musculus), Q8BHY3 | HEK293 TMEM16A/YFP iodide influx fluorescence, ionomycin | 310,000 tested, 1.2% active;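 active means ratio plate-corrected score three or more library SD toward inhibition, starting fluorescence score within five deviations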;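 further: score derived from kinetic fluorescence span divided by baseline fluorescence per well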
NTR1 agonist: agonists of human NTR1, primary screen, imaging, U2OS cells, beta-arrestin-GFP, high content. Neurotensin receptor type 1 (Homo sapiens), P30989. 330,000 tested, 0.17% active. activation, % at 20 µM. NTR1-U2OS beta-arrestin-GFP spot imaging, agonist mode;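 active means activation at or above 40% of the spot to cytoplasm intensity ratio, with at least 20 cells analyzed; inconclusive means wells under 20 cells, flagged as cytotoxic or low count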;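 further: 0% = DMSO without peptide and 100% = 100 nM NTR1 peptide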
MEKK2mut PB1 HTS: MEK5 binding signal on mutant MEKK2 PB1, primary screen, biochemical, multiplex bead flow cytometry, Alexa488-MEK5. percent response, % at 10 µM. Alexa488-MEK5 binding to MEKK2 mutant. AID 1530, 2009. 290,000 tested, 0.35% active; in the data active means percent response above about 24%, passing the limit was not always enough
NTR1 ag conf: NTR1 agonists, single-dose retest, confirmation, imaging, U2OS cells, beta-arrestin-GFP, single concentration; shares compounds with NTR1 agonist; 480 tested, 38% active; activation, % at 20 µM; NTR1-U2OS beta-arrestin-GFP translocation imaging;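 active means mean activation at 20 µM of at least 40%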;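 further: 0% = DMSO without peptide and 100% = 100 nM NTR1 peptide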
Active calls of the source: *; i = inactive; u = inconclusive; x = no result shown.

SMILES | TMEM16A act | MEKK3 PB1 HTS | MEKK2 WT-MEK5 | ANO1 block | NTR1 agonist | MEKK2mut PB1 HTS | NTR1 ag conf
Cc1sc(NC(=O)c2ccco2)nc1-c1ccc2c(c1)CC(C)N2C(=O)C1CC1 (stereo unspecified) | i | 106 | 104 | i | 71* | 4 | 66*
CC(=O)n1cc(C(C[N+](=O)[O-])SCCN)c2ccccc21 (stereo unspecified) | i | 97 | 102 | i | 47* | 1 | 76*
O=C(NCCc1c[nH]c2ccccc12)OCCCCOC(=O)NCCc1c[nH]c2ccccc12 | i | x | x | i | 67* | x | 17
COc1ccc(-c2csc(NC(C)=O)n2)cc1OC | i | 100 | 96 | i | 1 | 0 | x
CSc1nnc(NC(=O)c2cc(=O)c3cc(C)cc(C)c3o2)s1 | i | 78 | 84 | i | -1 | -19 | x
CCN(CC)CC(=O)Nc1c(C#N)cnn1-c1ccccc1 | i | 82 | 85 | i | 1 | -3 | x
COC(=O)CSc1nc(SCc2ccccc2Cl)nc2c1CCCC2 | i | 92 | 95 | i | 2 | -3 | x
CCc1ccc(NC(=O)COc2ccc(/C=C(/C#N)c3nc4ccccc4[nH]3)cc2OC)cc1 | i | 98 | 97 | i | 52* | -5 | -1
CCc1cc(C(=O)Cc2nc3ccccc3[nH]2)c(O)cc1O | x | 103 | 101 | i | -1 | 1 | x
C=CCc1ccc(OCCCCOc2ccc(C(=O)O)cc2)c(OC)c1 | i | 103 | 98 | i | 1 | -5 | x
CC(=O)Nc1cc([N+](=O)[O-])ccc1N1CCOCC1 | i | 90 | 88 | i | 0 | -6 | x
COc1ccc(/C=C2/SC(=S)N(Cc3ccccc3)C2=O)cc1O | i | 87 | 81 | i | 44* | -14 | 5
O=C1c2[nH]nc(-c3ccccc3O)c2C(c2cccc(Cl)c2)N1Cc1ccco1 (stereo unspecified) | i | 99 | 93 | i | 46* | -3 | 10
O=C(CSc1nc2ccc([N+](=O)[O-])cc2[nH]1)c1ccc2ccccc2c1 | i | 97 | 97 | i | 44* | 4 | 3
Cc1[nH]c2ccccc2c1C(=O)NS(=O)(=O)Nc1ccc(Cl)cc1 | i | 97 | 93 | i | -1 | -6 | x
CC1(c2ccccc2)CC(C)(C)n2c(O)c(C3=NC(=S)NC3=O)c3cccc1c32 (stereo unspecified) | i | 91 | 79 | i | 42* | 1 | 27
CCOc1cc(/C=C\[N+](=O)[O-])ccc1OCC(=O)Nc1ccccc1C | i | 102 | 100 | i | 45* | 5 | 51*
Cc1cccc(NS(=O)(=O)c2cccc(C(=O)NCC(C)(C)N3CCOCC3)c2)c1 | i | 91 | 93 | i | 0 | -1 | x
O=C(CN(c1ccccc1)S(=O)(=O)c1ccccc1)Nc1ccccc1C(=O)NCc1ccco1 | i | 97 | 96 | i | 1 | -3 | x
O=C(Nc1ccc(-c2noc(CCc3ccccc3)n2)cc1)c1cccnc1 | i | 105 | 106 | i | 67* | -1 | 15
O=c1cc(CCc2ccccc2)oc2cccc(O)c12 | i | x | x | x | x | x | x
Cn1c(SCC(=O)O)nnc1-c1ccc2ncccc2c1 | x | 103 | 100 | i | 0 | 1 | x
CCOC(=O)c1ccc(NC(=O)c2nc[nH]c2C(=O)N[C@@H](C)C(=O)OC(C)(C)C)cc1 | i | 86 | 97 | i | 43* | -6 | 40
Cc1ccc(NC2=NC(c3ccc(F)cc3)n3c(nc(C)cc3=O)N2)cc1 (stereo unspecified) | i | 103 | 102 | i | -2 | 3 | x
O=C(N/N=C/c1cn(-c2ccccc2)nc1-c1cc2ccccc2o1)c1cccnc1 | i | 100 | 106 | i | 40* | -1 | 62*
SMILES | TMEM16A act | MEKK3 PB1 HTS | MEKK2 WT-MEK5 | ANO1 block | NTR1 agonist | MEKK2mut PB1 HTS | NTR1 ag conf
O=C(Nc1cccs1)NC1CCCC1 | i | 100 | 99 | i | 0 | 4 | x
O=C(CSc1nc2ccccc2c2c1CCCC2)N1CCOCC1 | i | 97 | 96 | i | 2 | 0 | x
CCOC(=O)c1c(CSc2ccc(C)cc2)oc2ccc(O)cc12 | i | 92 | 96 | i | 45* | -1 | 6
COc1cccc(/C=C/C(=O)c2cccc([N+](=O)[O-])c2)c1OC | i | 107 | 100 | i | 59* | -2 | 59*
Cc1cccc(NC(=O)C2CCN(S(C)(=O)=O)CC2)c1C | i | 104 | 101 | i | 1 | 1 | x
O=C(CCNC(=O)c1ccco1)NCc1ccc(C(=O)O)cc1 | i | x | x | x | 0 | x | x
CC1=NNC(=O)/C1=C\c1cn(-c2ccccc2)nc1-c1cccs1 | i | 91 | 91 | i | 83* | -2 | 96*
C#CCOCCOCCOCCNc1nc(N2CCN(C(=O)[C@H](CCCCN)n3cc([C@@H](N)CO)nn3)CC2)nc(N2CCN(C(=O)[C@H](Cc3ccc(O)cc3)n3cc([C@@H](N)CC(C)C)nn3)CC2)n1 | i | 96 | 117 | i | -1 | 10 | x
CSCCC(NS(=O)(=O)c1ccc(Cl)cc1)C(=O)OCC(=O)c1c(C)[nH]c2ccccc12 (stereo unspecified) | i | 97 | 109 | i | 41* | 1 | 25
COC(=O)C1C2C=CC3(CN(Cc4cccs4)C(=O)C13)O2 (stereo unspecified) | i | 95 | 97 | i | -1 | -1 | x
Cc1ccc(NC(=O)COC(=O)c2ccc(OCc3c(C)noc3C)cc2)cc1S(=O)(=O)N1CCOCC1 | i | 100 | 104 | i | -1 | 7 | x
Cc1ccc(-c2csc(-c3c[nH]c4ccccc34)n2)c(C)c1 | i | 104 | 111 | i | 46* | 2 | 4
C=CCn1c(=NC(=O)c2cccc(N3C(=O)CCC3=O)c2)sc2cccc(OC)c21 | i | 106 | 103 | i | 47* | 5 | 54*
